Among all 290,000 compounds or so, about 11,000 (3.8%) were called active.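 The calls were made as follows: active = mean replicate inhibition above about 79%, with every replicate also reaching it (limit read from the data); inconclusive = only one of the two criteria met; inactive = mean below limit and not every replicate reaching it.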 The entries come from a sample that favours actives as a whole.
Each compound was assayed against FAD-linked sulfhydryl oxidase ALR (Homo sapiens) (UniProt P55789) (assay: inhibitors of human ALR sulfhydryl oxidase, primary screen, biochemical, H2O2 detection, HRP-luminol luminescence, single point (AID 485317)). Settings: purified ALR, DTT oxidation, hits give high values, concentration not given here.
Sequence of FAD-linked sulfhydryl oxidase ALR (Homo sapiens) (P55789 whole entry, looked up): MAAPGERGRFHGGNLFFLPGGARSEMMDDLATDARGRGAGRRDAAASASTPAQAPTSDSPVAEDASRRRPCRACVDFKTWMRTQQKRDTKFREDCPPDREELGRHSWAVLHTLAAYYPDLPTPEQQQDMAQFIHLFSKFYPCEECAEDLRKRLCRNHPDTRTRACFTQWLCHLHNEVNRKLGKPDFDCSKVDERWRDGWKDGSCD

Structure (SMILES)	inhibition
O=C(OCC(=O)N1CCN(C(=O)c2ccco2)CC1)c1c(Cl)cccc1Cl	-7.05% (inactive)
COCC(=O)Nc1c(I)c(C(=O)NCC(O)CO)c(I)c(C(=O)N(C)CC(O)CO)c1I (stereo unspecified)	-12.2% (inactive)
COc1ccc(S(=O)(=O)NCc2cccnc2)cc1NC(=O)c1ccc(C)cc1	-2.4% (inactive)
CCn1c(Cc2ccc(OC)cc2)nnc1SCC(=O)Nc1ccc(N2CCOCC2)cc1	39.5% (inactive)
O=C(CSc1nc(-c2ccccc2)cs1)Nc1cccc([N+](=O)[O-])c1	98% (active)
C=CCC(NCCCO)c1cccc(OC)c1OC (stereo unspecified)	99.7% (active)
CSc1ccc(S(=O)(=O)NCC(=O)OCC(=O)NC2(C#N)CCCCC2)cc1[N+](=O)[O-]	-5.06% (inactive)
CCn1nnc2cc(C(=O)Nc3ccc(C(=O)OC(C)C)cc3)ccc21	-0.266% (inactive)
Cn1c(=O)[nH]c(=O)c2c1[nH]c(=S)n2Cc1ccccc1	86.9% (active)
CCOC(=O)c1c(NC(=O)CSc2nnc(C)c(=O)[nH]2)sc2c1CCC2	90% (active)
Cc1ccccc1N1CC(C(=O)Nc2ccc3c(c2)OCO3)CC1=O (stereo unspecified)	-35.2% (inactive)
COc1cccc(CNC(=O)CCCC(=O)Nc2cccc([N+](=O)[O-])c2)c1	-3.17% (inactive)
Cc1cc(N/N=C\c2ccc(Br)cc2)nc(-n2nc(C)cc2C)n1	-2.32% (inactive)
O=C(NC(=O)c1ccccc1)NC(=O)c1ccccc1	0.464% (inactive)
O=C(CN1C(=O)c2ccc([N+](=O)[O-])cc2C1=O)Nc1nnc(C2CC2)s1	-1.72% (inactive)
CC(=O)Nc1cccc(C(=O)OCC(=O)c2ccc3c(c2)OCO3)c1	-2.29% (inactive)
O=C(CCOc1ccccc1)NCc1ccccc1	-6.56% (inactive)
CCOC(=O)N1CCN(C(=S)Nc2ccc(C)cc2C)CC1	-22.4% (inactive)
COc1cc(/C=N/NC(=O)c2ccc(N3CCCC3=O)cc2)ccc1O	28% (inactive)

Structure (SMILES)	inhibition
COc1ccc(C(=O)O)cc1S(=O)(=O)NCc1cccnc1	-5.82% (inactive)
Cc1ccccc1-c1cc(C(=O)NCc2cccs2)n(CC2CC(c3cccnc3)=NO2)n1 (stereo unspecified)	8.05% (inactive)
CC/C(C)=N/Nc1nc2sc3c(c2c(=O)[nH]1)CC(C)(C)OC3	15.5% (inactive)
Cc1cc(C)c(S(=O)(=O)N2CCC(C(=O)OCc3c(C)noc3C)CC2)c(C)c1	-4.27% (inactive)
Cc1ccc(S(=O)(=O)NCCNC(C)c2ccc(Br)cc2)cc1 (stereo unspecified)	-1.35% (inactive)
CCSC1=NCCN1S(=O)(=O)c1ccc(F)cc1	-3.09% (inactive)
CCOc1ccc(C(=O)CCC(=O)NC2=NCCS2)cc1	2.64% (inactive)
COc1cccc(-c2nc(CS(=O)(=O)CC(=O)NCCc3ccc(OC)c(OC)c3)c(C)o2)c1	46.6% (inactive)
Cc1ccc(N2C(=O)C3CC3C2=O)cc1 (stereo unspecified)	-2.01% (inactive)
CC(C)c1ccc(NC(=O)C2CCCN(S(=O)(=O)c3cccnc3)C2)cc1 (stereo unspecified)	1.01% (inactive)
O=C(Nc1cccc(S(=O)(=O)N2CCCC2)c1)c1cncc(Br)c1	-0.493% (inactive)
COc1ccc(S(=O)(=O)N(C)C[C@H]2Oc3c(NC(=O)Nc4ccc5c(c4)OCO5)cccc3C(=O)N([C@H](C)CO)C[C@@H]2C)cc1	-7.29% (inactive)
CCCc1ccc(C(=O)COC(=O)CN2C(=O)NC3(CCCCC3C)C2=O)cc1 (stereo unspecified)	-2.13% (inactive)
COc1ccc(C(=O)NNC(=S)NC(=O)c2ccccc2)cc1	34.7% (inactive)
O=C(CCl)NNc1cccc(Cl)n1	98.1% (active)
Cc1cc(NC(=O)COc2ccc(Cl)cc2Cl)n(CCC#N)n1	-11.3% (inactive)
CCOc1ncccc1C(=O)Nc1ccc2c(c1)OCCO2	4.02% (inactive)
O=C1COc2ccc(C(=O)CSc3ccc(Br)cc3)cc2N1	-4.57% (inactive)
CC1=NNC(=O)C1CCC(=O)N/N=C\c1ccc(Cl)c(Cl)c1 (stereo unspecified)	56.7% (inactive)

Structure (SMILES)	inhibition
COc1ccc(OCC(=O)NNC(=O)c2ccc(-c3ccccc3)cc2)cc1	1.13% (inactive)
O=C(COC(=O)c1cccnc1Cl)Nc1ccc(S(=O)(=O)N2CCOCC2)cc1	-2.58% (inactive)
CCN(C(=O)CSc1cccc[n+]1[O-])c1ccccc1	-7.12% (inactive)
Cc1ccc(CSCC(N)C(=O)O)cc1 (stereo unspecified)	99.1% (active)
Cc1c(C(=O)N2CCCc3ccccc32)oc2ccccc12	1.77% (inactive)
O=C(COc1ccccc1F)Nc1nc(-c2ccccn2)cs1	-5.87% (inactive)
CC(C)(C)OC(=O)C[C@@H]1C/C=C\C[C@@H](CC(=O)N[C@H](CO)Cc2ccccc2)C(=O)NCCOC1=O	1.41% (inactive)
O=C(COC(=O)c1ccc([N+](=O)[O-])o1)NC12CC3CC(CC(C3)C1)C2	-29.8% (inactive)
C=CCn1c(=S)[nH]c2scc(-c3ccco3)c2c1=O	98.3% (active)
CCCCOC(=O)CNc1nnc(SCC(=O)OCC)[nH]c1=O	100% (active)
Cc1cc(NC(=O)C(C)N2C(=O)c3ccccc3S2(=O)=O)no1 (stereo unspecified)	3.27% (inactive)
CCN(CC)c1ccc2c(Nc3ccccc3)c(C=O)c(=O)oc2c1	1.6% (inactive)
CCCCNC(=O)Nc1c(C)cc(SC#N)cc1C	96.7% (active)
CN(C)/C=C1\C=C(c2ccccc2)OC1=O	-9.29% (inactive)
O=C(CN1CCN(c2ccc(Cl)cc2)CC1)N1CCCC1	97.8% (active)
O=C(Nc1cccc(S(=O)(=O)N2CCCCC2)c1)c1cncc(Br)c1	-4.78% (inactive)
CC(C)Oc1ccc(S(=O)(=O)N2CCOCC2)cc1NC(=O)C1CCCC1	0.587% (inactive)
CC(C)(C)NS(=O)(=O)NC(=O)C1=C(N2CCCC2)COC1=O	2.74% (inactive)
